# Measured values taken from PubChem BioAssay.
# “And” between values parts separate entries of the source, which are not always exact repeats. Equal entries are not always repeated. A structure can be active in one record and inactive in another. The source made the active and inactive calls.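 The calls were made as follows, unless noted: active = compound that reduces growth-factor-driven endothelial tube area in a mixed cell culture, no cutoff stated; inactive = the rest.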
# What was measured:
# [1] = stimulators of nuclear beta-catenin in C2C12, primary screen, imaging, WNT3A-conditioned medium, mouse C2C12, NPC library (AID 1117326; in the data active = nuclear beta-catenin stimulation mostly above about 4.2%, no sharp cut-off; inactive = mostly below about 10%; also: reference of the scale not given here); conditions: stronger effect = higher value
# [2] = stimulators of insulin release from INS-1E, primary screen, cell-based, 5 mM glucose, NPC library (AID 1117329;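 active = compound raises insulin release from rat beta cells at 5 mM glucose, no numeric limit stated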; also: reference of the scale not given here); conditions: rat INS-1E insulin secretion, at 10 µM, stronger effect = higher value
# [3] = growth inhibition of GSK3B-pretreated HCT116 cells – cell-based, CellTiter-Glo, 0.2 to 20 µM (AID 1117336;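 active = compounds lowering colon cancer cell viability after pretreatment blocking the GSK3B kinase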); conditions: HCT116 viability after GSK3B inhibitor, at 20 µM, stronger effect = higher value
# [4] = inhibition of endothelial tube formation, primary screen, imaging, VEGF stimulated, CD31 staining, tube area, NPC library (AID 1117340); conditions: VEGF-stimulated ADSC/ECFC co-culture, at 10 µM, stronger effect = higher value
# [5] = glucagon-like peptide 1 release enhancers, primary assay, NCI-H716 cell line, NPC library (AID 1117341;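 active = compound raises GLP1 secretion from the human gut endocrine cells, with no numeric limit stated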; also: reference of the scale not given here); conditions: NCI-H716 cells, at 10 µM, stronger effect = higher value
# [6] = HCT116 colon cancer cell growth inhibition, primary screen, CellTiter-Glo luminescence, NPC library (AID 1117342;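 active = compounds that lower survival of HCT116 colon cancer cells in the luminescence readout, no numeric limit stated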); conditions: at 20 µM (top of the series)
# [7] = CellTiter-Glo luminescent readout of SW480 viability loss, NPC library primary (AID 1117343;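 active = compounds that lower viability of the colon cancer cells in the luminescence readout, with no numeric limit stated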); conditions: CellTiter-Glo luminescence; at 20 µM (top of the series)
# [8] = decreased DLD-1 cellular survival, CellTiter-Glo luminescent readout, NPC compound collection, primary HTS (AID 1117346;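 active = compounds that lower survival of DLD-1 colon cancer cells in the luminescence readout, no cutoff given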); conditions: DLD-1 viability, CellTiter-Glo luminescence; at 20 µM (top of the series)
Compound,nuclear beta-catenin stimulation ([1]; at 10 µM),"nuclear beta-catenin stimulation ([1]; stimulation, at 2 µM)",insulin secretion stimulation [2],viability decrease [3],tube area decrease [4],GLP1 secretion stimulation [5],inhibition of viability [6],viability decrease (inhibition) [7],viability decrease (inhibition) [8]
Cc1onc(-c2ccccc2)c1C(=O)Cl,0% (inactive),-1.4%,2.75% (inactive),0.5% (inactive),-12.1% (inactive),1.7% (inactive),1.8% (inactive),-5.7% (inactive),-12.5% (inactive)
COc1ccc(S(=O)(=O)Nc2nnc(CC(C)C)s2)cc1,-0.3% (inactive),-0.5%,5.1% (inactive),-9.2% (inactive),-5.8% (inactive),-1.9% (inactive),-18.3% (inactive),13.7% (inactive),-19.8% (inactive)
COc1ccc(C=CC(=O)O)cc1,-1.4% (inactive),0%,1% (inactive),-39% (inactive),4.7% (inactive),-4.2% (inactive),2.2% (inactive),-6.4% (inactive),-5.9% (inactive)
COc1cc2nc(Cl)nc(N)c2cc1OC,0.1% (inactive),-1.5%,2.8% (inactive),13.3% (inactive),9.3% (inactive),0.6% (inactive),22.3% (inactive),-4.5% (inactive),21.8% (inactive)
COc1ccc2nc(SCc3ncc(C)c(OC)c3C)[nH]c2c1,1.9% (inactive),0.8%,3.1% (inactive),1% (inactive),24.8% (inactive),1.6% (inactive),26.8% (inactive),-12.2% (inactive),-6.1% (inactive)
COc1cc(C=C2CCC/C(=C\c3ccc(O)c(OC)c3)C2=O)ccc1O,118% (active),4.1%,11.1% (inactive),99.1% (active),106% (active),-3% (inactive),99.5% (active),103% (active),101% (active)
O=C1C(c2[nH]c3ccccc3c2O)=Nc2ccccc21,-0.7% (inactive),1.4%,1.2% (inactive),18.2% (inactive),27.2% (inactive),0.5% (inactive),16.9% (inactive),24.1% (inactive),0.2% (inactive)
CO[C@@H]1[C@@H](OC)[C@H](C)[C@@](O)(CC(=O)O)O[C@H]1[C@H](C)[C@H]1O[C@@]2(CC[C@@](C)([C@H]3CC[C@@](C)([C@@H]4O[C@@H]([C@H]5O[C@](C)(O)[C@H](C)C[C@@H]5C)C[C@@H]4OC4C[C@H](OC)[C@@H](OC)[C@H](C)O4)O3)O2)C[C@H](O)[C@H]1C (some centres not stated),-1.1% (inactive),10.6%,5.4% (inactive),79.8% (active),111% (active),15% (inactive),66.7% (active),128% (active),96.7% (active)
CCC(=O)Oc1ccc2c(c1)CC[C@@H]1[C@H]2CC[C@]2(C)[C@@H](OC(=O)CC)CC[C@@H]12,-0.2% (inactive),0.2%,0.1% (inactive),33.4% (inactive),28% (inactive),2.4% (inactive),42.6% (inactive),49.6% (inactive),2.6% (inactive)
Cc1ccc(C(C)OC(=O)C2(C)CCC(C(=O)O)C2(C)C)cc1 (configuration not stated),-0.2% (inactive),-2.1%,2.1% (inactive),-5% (inactive),-0.8% (inactive),0.6% (inactive),0.3% (inactive),-11.8% (inactive),14.4% (inactive)
Cc1c(C)n(Cc2ccccc2)c2ccc(C(=O)OCCN(C)C)cc12,12.1% (inactive),-0.2%,79.2% (active),90.9% (active),29.5% (inactive),10.7% (inactive),98.9% (active),88.7% (active),95% (active)
O=C(O)[C@@H]1CSCN1,0% (inactive),0.2%,-2.5% (inactive),-3.1% (inactive),16.2% (inactive),-0.4% (inactive),3.3% (inactive),38.4% (inactive),11.6% (inactive)
NCc1ccccc1Sc1ccccc1CO,0.6% (inactive),1%,-0.8% (inactive),-138% (inactive),-11.8% (inactive),3.3% (inactive),6.13% (inactive),29.2% (inactive),-10.7% (inactive)
C=CCNc1nc(NCC=C)nc(N2CCN(C(c3ccc(F)cc3)c3ccc(F)cc3)CC2)n1,0.3% (inactive),-1%,-0.6% (inactive),50.3% (active),17.9% (inactive),-3.9% (inactive),49.1% (inactive),56.9% (active),49.4% (inactive)
CC(C)(C)c1ccc(C(=O)CCCCl)cc1,-0.1% (inactive),0.6%,3.7% (inactive),-2.4% (inactive),20.9% (inactive),-3.6% (inactive),10.3% (inactive),-21.3% (inactive),0.9% (inactive)
Cc1cc(O)c2ccccc2c1O,53.2% (active) and 30.1% (inactive),1.1% and -0.7%,5% (inactive) and 0.4% (inactive),101% (active) and 99.2% (active),74.4% (active) and 26.8% (inactive),-6.3% (inactive) and -0.9% (inactive),102% (active) and 99.5% (active),142% (active) and 102% (active),104% (active) and 101% (active)
C#CC(C)(CC)OC(=O)c1ccccc1C(=O)O (configuration not stated),3.1% (inactive),1.3%,-0.2% (inactive),-19% (inactive),-5.2% (inactive),3.4% (inactive),5.2% (inactive),11.9% (inactive),-12.1% (inactive)
CCOC(=O)Oc1ccc(CCNC(=O)[C@H](CCSC)NC(C)=O)cc1OC(=O)OCC,-0.7% (inactive),1.3%,-1.6% (inactive),41% (inactive),1.3% (inactive),-1.1% (inactive),2.33% (inactive),14.7% (inactive),18.4% (inactive)
OC[C@]1(O)OC[C@@H](O)[C@H](O)[C@@H]1O,3.7% (inactive),0.4%,-1.9% (inactive),-2.95% (inactive),7.1% (inactive),-6% (inactive),-4.9% (inactive),92.3% (active),9.6% (inactive)
CC(=O)O[C@H]1C[C@@H]2CC[C@H]3[C@H]4C[C@H]([N+]5(C)CCCCC5)[C@@H](OC(C)=O)[C@@]4(C)CC[C@@H]3[C@@]2(C)C[C@H]1[N+]1(C)CCCCC1,0.7% (inactive),0.2%,-1.1% (inactive),-2.7% (inactive),9.9% (inactive),-1.6% (inactive),-3.6% (inactive),-1.7% (active),-2.8% (inactive)
CCOc1ncc(F)c(=O)[nH]1,-1% (inactive),-1.1%,2.9% (inactive),0.7% (inactive),0.1% (inactive),2.1% (inactive),2.4% (inactive),3% (inactive),-4.2% (inactive)
O=C(O)CC(O)C(=O)O (configuration not stated),6% (inactive),0%,-0.5% (inactive),-6% (inactive),1.8% (inactive),1.3% (inactive),-8.5% (inactive),13.3% (inactive),-7.65% (inactive)
CO/N=C(/C(=O)N[C@@H]1C(=O)N2C(C(=O)[O-])=C(C[n+]3ccn4ncccc43)CS[C@H]12)c1nsc(N)n1,2% (inactive),-1%,3.45% (inactive),16.4% (inactive),-10.7% (inactive),-1.2% (inactive),-21.9% (inactive),-3.8% (inactive),-6.6% (inactive)
Oc1cc(O)cc(O)c1,-0.5% (inactive),2.8%,-1.3% (inactive),-20.3% (inactive),-14.9% (inactive),-1.7% (inactive),-0.5% (inactive),21.1% (inactive),-3.4% (inactive)
O=C(NCN1CCOCC1)c1cnccn1,1.4% (inactive),0.7%,0.2% (inactive),15.3% (inactive),7.8% (inactive),-2.9% (inactive),29.4% (inactive),40.1% (inactive),8.3% (inactive)
O=C(N/N=C/c1ccccc1O)c1ccncc1,32.2% (inactive),11.1%,-1.6% (inactive),94.3% (active),86.7% (active),2.1% (inactive),88.7% (active),106% (active),57.8% (active)
Cc1c(C)c2c(c(C)c1OC(=O)CCC(=O)O)CC[C@@](C)(CCC[C@H](C)CCC[C@H](C)CCCC(C)C)O2,-0.9% (inactive),-0.6%,2.6% (inactive),36.4% (inactive),61.9% (active),-3.2% (inactive),54.9% (active),75% (active),66% (active)
C=C1C(=C/C=C2\CCC[C@]3(C)[C@@H]([C@H](C)/C=C/[C@@H](O)C4CC4)CC[C@@H]23)C[C@@H](O)C[C@@H]1O,2.6% (inactive),4.1%,4.15% (inactive),103% (active),19.7% (inactive),3.9% (inactive),82% (active),111% (active),92.9% (active)
